Compound activity: PubChem BioAssay, several laboratories
Most compounds without a hit are left out; they make up all but 2.2% or so of the library.
Cardio protect: myocardial damage modulation in H9c2 cells; H9c2 cardiomyocytes, H2O2 injury protection, ATPLite, 2 h; protection from H2O2 cell death, % at 20 µM; 360,000 tested, 0.63% active;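 active = compounds giving at least 50% protection of heart cells from peroxide-induced death in the single-dose screen, raw or plate-pattern-corrected value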;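 also: 0% = DMSO wells with peroxide and 100% = DMSO wells without peroxide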
PLCg1 inh: blocks human PLC-gamma1 enzyme activity; P19174; purified PLC-gamma1, fluorogenic substrate, fluorescence; inhibition, % at 12.2 µM; 370,000 tested, 0.84% active; AID 720700; in the data active = inhibition above about 9.5%
PLC-beta3 inh: blocks human PLC-beta3 enzyme activity; Q01970; Purified PLC-beta3, fluorogenic substrate, fluorescence; inhibition, % at 12.2 µM; 370,000 tested, 0.18% active; in the data active = inhibition above about 11%;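 also: 0% = median of compound wells on plate and 100% = full blocker control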
Target sequence (Q01970 whole entry, looked up): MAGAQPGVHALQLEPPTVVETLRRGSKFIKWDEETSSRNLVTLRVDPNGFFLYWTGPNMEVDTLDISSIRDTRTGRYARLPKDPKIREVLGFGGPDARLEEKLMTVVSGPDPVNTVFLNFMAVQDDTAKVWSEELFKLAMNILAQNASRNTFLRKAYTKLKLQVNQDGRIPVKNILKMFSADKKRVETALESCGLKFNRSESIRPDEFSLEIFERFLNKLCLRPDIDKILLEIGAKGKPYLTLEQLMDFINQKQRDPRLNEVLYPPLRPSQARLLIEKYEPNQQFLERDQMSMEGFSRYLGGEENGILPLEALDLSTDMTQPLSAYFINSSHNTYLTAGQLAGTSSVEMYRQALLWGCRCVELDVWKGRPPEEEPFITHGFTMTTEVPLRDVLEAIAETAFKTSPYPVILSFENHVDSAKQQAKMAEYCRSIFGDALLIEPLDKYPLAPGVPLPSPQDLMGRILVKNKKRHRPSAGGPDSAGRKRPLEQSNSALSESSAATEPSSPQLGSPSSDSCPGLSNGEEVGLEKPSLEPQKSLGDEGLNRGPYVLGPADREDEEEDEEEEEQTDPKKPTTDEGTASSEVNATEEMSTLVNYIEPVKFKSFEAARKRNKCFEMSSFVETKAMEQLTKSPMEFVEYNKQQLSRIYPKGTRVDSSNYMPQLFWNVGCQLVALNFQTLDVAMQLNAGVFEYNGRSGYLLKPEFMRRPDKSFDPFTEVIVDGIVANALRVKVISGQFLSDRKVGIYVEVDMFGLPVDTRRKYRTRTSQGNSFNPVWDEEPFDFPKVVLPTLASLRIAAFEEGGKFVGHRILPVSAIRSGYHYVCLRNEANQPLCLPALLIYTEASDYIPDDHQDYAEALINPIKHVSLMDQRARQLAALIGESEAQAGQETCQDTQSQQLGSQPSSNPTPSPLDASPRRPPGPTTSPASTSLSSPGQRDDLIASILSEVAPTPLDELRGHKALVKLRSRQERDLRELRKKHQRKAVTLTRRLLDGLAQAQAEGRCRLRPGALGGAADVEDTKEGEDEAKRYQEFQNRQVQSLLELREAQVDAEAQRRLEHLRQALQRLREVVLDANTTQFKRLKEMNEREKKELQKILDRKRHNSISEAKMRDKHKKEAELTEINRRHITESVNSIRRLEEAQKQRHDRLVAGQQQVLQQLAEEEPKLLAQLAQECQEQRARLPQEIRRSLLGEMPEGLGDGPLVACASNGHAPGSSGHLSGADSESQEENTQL
FAS-TE inh: FAS thioesterase (human) inhibition; recombinant FAS-TE, OMFH fluorogenic substrate, fluorescence endpoint; 360,000 tested, 0.67% active; inhibition, % at 15 µM; P49327;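 active = compounds whose normalised, plate-corrected inhibition of enzyme fluorescence in the single-dose primary screen is 50% or more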;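 also: 0% = DMSO with enzyme and 100% = substrate without enzyme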
* hit, by the source's call; i = inactive; . = not tested or not shown.

SMILES	Cardio protect	PLCg1 inh	PLC-beta3 inh	FAS-TE inh
COc1ccc(Oc2c(Br)cnn(Cc3cccc4ccccc34)c2=O)cc1	.	-1.9	-1.5	.
Cc1ccc(OCC(=O)Nc2nc(-c3ccccn3)cs2)c(C)c1	53.0*	-15.3	-25.0	6.5
CCOC(=O)CC[C@@H]1CC[C@]2(CCCN(C(=O)C3CCCCC3)C2)O1	.	3.8	-5.0	.
Cc1[nH]n(-c2nc(-c3ccc(Cl)cc3)cs2)c(=O)c1N=Nc1ccc(O)cc1	79.9*	-0.6	-2.1	12.4
COCCN1Cc2cccc(C(=O)Nc3cccc(-c4nc5ccccc5[nH]4)c3)c2C1=O	54.1*	0.2	-3.4	4.9
COc1ccc(C2CC(c3cccs3)=NN2C(=O)CSc2nc(=O)n3ccccc3n2)cc1 (stereo unspecified)	15.6	2.9	-5.8	43.0
O=C(CSc1nnc(-c2ccc(S(=O)(=O)N3CCCC3)cc2)o1)NCC1CCCO1 (stereo unspecified)	1.6	-1.2	-1.2	-1.4
O=C(Nc1ccccc1C(=O)Nc1ccccc1C(=O)NCc1ccco1)c1ccco1	52.5*	-131.1	-154.3	19.6
COc1ccc(OC)c(/C=C2\S/C(=N/NC(=O)c3ccc4ccccc4c3)NC2=O)c1	58.3*	-42.8	-52.2	27.5
CCOc1ccc(CCNC(=O)COC(=O)CCc2cc(OC)c(OC)c(OC)c2)cc1OCC	2.3	5.4	0.4	-1.2
COc1cccc2c(SCC(=O)N/N=C/c3ccc(O)cc3O)cc(C)nc12	81.1*	-170.5	-206.8	-1.8
C=CCOC(=O)C1=C[C@H](c2cn(C(C)=O)c3ccccc23)C[C@H](OCc2ccc(CO)cc2)O1	50.9*	-8.1	-14.1	9.6
O=C1NC(Cc2ccccc2)c2nc3cc(F)ccc3c(=O)n2-c2ccc(Cl)cc21 (stereo unspecified)	.	-0.6	2.2	.
Cc1[nH]n(-c2ccccc2)c(=O)c1C(c1cccc([N+](=O)[O-])c1)c1c(C)[nH]n(-c2ccccc2)c1=O	-14.7	12.7*	6.8	-1.5
CCCCn1c(SCC(=O)c2ccc(O)c(O)c2)nc2ccsc2c1=O	91.6*	.	.	20.2
CN(Cc1nc(-c2cccnc2)no1)S(=O)(=O)c1ccccc1	2.9	5.7	4.0	-3.2
COc1cccc(-c2cnc3c(NC(C)=O)cc(-c4cc(OC)c(OC)c(OC)c4)cn23)c1	57.2*	-19.9	-28.9	13.0
CCCn1c(=NC(=O)c2ccncc2)c(C#N)cc2c(=O)n3cccc(C)c3nc21	7.6	.	.	-7.8
CCOC(=O)C1=C(C)NC(C)=C(C(=O)OCCNC(=O)c2cccnc2)C1c1cccc([N+](=O)[O-])c1 (stereo unspecified)	69.2*	.	.	6.4
CN(CC(=O)Nc1ccccc1Br)C(=O)CCc1nc2ccccc2c(=O)[nH]1	72.7*	-2.0	-1.2	-4.1
CN1CC(=O)N(CC(=O)NCCc2ccc(F)cc2)c2ccccc2C1=O	-4.4	1.6	-0.1	-8.7
Cc1ccc2c(c1)C1CS(=O)(=O)N(Cc3ccccc3)CN1C2 (stereo unspecified)	.	-6.1	-10.9	.
CCOc1cc(/C=C(\C#N)C(=O)Nc2ccc(S(N)(=O)=O)cc2)ccc1OCCN1CCOCC1	55.8*	-14.3	-25.3	-5.0
O=C(O)c1nn(CCOc2ccc(Br)cc2)c(=O)c2ccccc12	55.4*	1.0	-5.0	11.2
COCCNC(=O)C1(C)Cc2c(-c3cccc(NC(C)=O)c3)ccnc2O1 (stereo unspecified)	2.3	3.0	-1.3	-5.9
SMILES	Cardio protect	PLCg1 inh	PLC-beta3 inh	FAS-TE inh
C[C@H]1[C@@H](O)CC[C@@]23CCCN2C(=O)CCC[C@@H]13	.	-1.1	1.2	.
Cc1ccc(NC(=O)c2cc(=O)c3ccccc3o2)cc1S(=O)(=O)N1CCOCC1	60.5*	7.4	5.0	6.5
COCc1cc(C)nc(OCC(=O)N/N=C/c2ccc(O)cc2O)c1C#N	52.0*	-3.2	-3.6	-10.1
COC(=O)[C@]12C[C@H](CC(=O)NCc3cccs3)C(=O)N(CCc3ccc(OC)c(OC)c3)C1=C[C@H](C(C)(C)C)O[C@@H]2C	.	1.7	3.6	.
Cc1ccc(COc2ccccc2-c2cc(C(=O)N/N=C/c3cccnc3)[nH]n2)cc1	50.2*	-2.8	-7.2	7.6
Cc1ccc(C)c(N=Cc2cc3c(cc2[N+](=O)[O-])OCO3)c1	62.7*	4.2	-16.1	-32.6
C=CCc1cccc(/C=N/NC(=O)c2ccccc2OC)c1O	40.7	-15.9	-14.5	31.0
O=C1CSC(c2cccs2)N1c1nncs1 (stereo unspecified)	.	0.6	3.2	.
CC1CN(c2nn3c(=O)c4ccccc4nc3c3ccccc23)CC(C)O1 (stereo unspecified)	65.2*	-28.7	-40.0	-4.4
Cc1ccc(CN2CCCCC(NC(=O)c3cccc(C(F)(F)F)c3)C2=O)cc1 (stereo unspecified)	.	-2.9	0.2	.
CC(C)C[C@H](NC1(C(=O)NCCc2c[nH]c3ccccc23)CCN(C)CC1)C(=O)NCCCc1ccccc1	.	3.4	6.4	.
O=C1/C(=C/c2ccccc2)SC(=S)N1C1CCS(=O)(=O)C1 (stereo unspecified)	3.2	-2.0	-6.5	6.5
COc1cc(C2C3C(=O)N(c4ccccc4)C(=O)C3ON2c2ccccc2)cc(OC)c1OC (stereo unspecified)	13.0	0.3	-4.6	2.4
CN1C(=O)CSc2ccc(NC(=O)Nc3ccccn3)cc21	59.2*	-3.0	1.8	-4.5
COC(=O)[C@]12CCCCC=C1N(Cc1ccc3c(c1)OCO3)C(=O)[C@H](CC(=O)N1CCCCC1)C2	.	-3.2	-0.9	.
CCOc1ccccc1NC(=O)C(=O)N/N=C/c1cc(Br)ccc1O	57.2*	-17.8	-15.1	18.1
Cc1cc(Nc2cc(C(F)(F)F)cc(C(F)(F)F)c2)cc(=O)n1-c1cc(C(F)(F)F)cc(C(F)(F)F)c1	.	-0.8	2.1	.
COc1cccc(-c2cnc3c(NC=O)cc(-c4cccc(C(=O)N(C)C)c4)cn23)c1	58.0*	-26.3	-43.8	6.7
COC(=O)c1c(NC(=O)c2nc3ccccc3s2)sc2c1CCN(C(C)=O)C2	58.3*	.	.	9.3
COc1ccc2cc1Oc1ccc(cc1)CC1c3c(cc(OC)c4c3Oc3cc5c(cc3O4)CCNC5C2)CCN1C (stereo unspecified)	-17.8	.	.	48.8
O=[N+]([O-])c1cccc(C=NN=C2c3ccccc3-c3ccccc32)c1	-6.2	-0.5	-0.3	28.2
COc1ccc(OC)c(NC(=O)c2cc3ccccc3o2)c1	0.7	-9.9	-12.7	12.2
CNC(=O)c1cccc(NC(=O)c2cc(-c3ccccc3)nc3c2cnn3C(C)C)c1	58.9*	-10.9	-13.3	20.5
O=C(N=Nc1c(O)[nH]c2ccccc12)c1cccc(S(=O)(=O)N2CCCCC2)c1	-0.4	1.6	2.0	-14.1
COC(=O)C1=C(C)N(Cc2ccccc2C(F)(F)F)C(=NCc2ccc(C(F)(F)F)cc2)NC1c1cccc(Cl)c1 (stereo unspecified)	.	5.7	6.3	.
CCOC(=O)C1=c2/c(=C/c3ccncc3)c(N)c(C(=O)OC)n2C(=O)C(c2ccncc2)S1 (stereo unspecified)	55.3*	1.5	-9.0	1.5
